PRMT1 inh: blocks human protein arginine methyltransferase 1. Q99873. recombinant PRMT1, activity-based probe fluorescence polarization. inhibition, % at 2.79 µM. 370,000 compounds, 1.3% hits. AID 652257;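 active = inhibition above about 21% made by adding two undisclosed values, limit read from the data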
MBD2 inh: MBD2-methylated oligo binding inhibition. Q9UBB5. inhibition, % at 4.4 µM. TR-FRET, MBD2 binding to methylated oligonucleotide. 370,000 compounds, 0.31% hits. AID 686964; in the data active = inhibition above about 13%
Target sequence (Q9UBB5 whole entry, looked up): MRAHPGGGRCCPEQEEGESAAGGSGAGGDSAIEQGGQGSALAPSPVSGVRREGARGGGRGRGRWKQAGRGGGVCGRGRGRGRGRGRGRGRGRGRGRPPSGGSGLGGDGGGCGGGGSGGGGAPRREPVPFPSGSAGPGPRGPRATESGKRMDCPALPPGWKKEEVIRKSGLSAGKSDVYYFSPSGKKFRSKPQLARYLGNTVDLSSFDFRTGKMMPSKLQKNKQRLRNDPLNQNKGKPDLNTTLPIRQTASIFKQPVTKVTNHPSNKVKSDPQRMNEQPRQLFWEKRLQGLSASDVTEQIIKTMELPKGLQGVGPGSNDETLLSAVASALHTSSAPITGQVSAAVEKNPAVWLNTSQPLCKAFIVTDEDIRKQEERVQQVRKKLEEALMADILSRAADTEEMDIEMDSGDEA
LEDGF integ inh: blocks HIV-1 LEDGF/p75-dependent DNA integration | TR-FRET IN-LEDGF/p75 DNA integration, Eu/Cy5 | inhibition, % at 3.7 µM | 370,000 compounds, 0.64% hits;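 active = inhibition above the screen-wide mean plus 3 SD, cut at about 13% in these data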;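 note: signal is the Cy5 over europium emission ratio at 671 and 618 nm; 0% = plate median of compound wells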
UHRF1 MBD2 ctr: UHRF1 methyl-DNA binding inhibition; Q96T88; UHRF1 binding to methylated oligo, TR-FRET; inhibition, % at 4.4 µM; 370,000 compounds, 0.75% hits; in the data active = inhibition above about 21%;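 note: UHRF1 SRA domain binding a hemimethylated CpG hairpin DNA probe; 0% = median of test compound wells and 100% = reference inhibitor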
Active calls of the source: *. An excerpt weighted towards active compounds, which were near 2.5% of everything screened.

SMILES	PRMT1 inh	MBD2 inh	LEDGF integ inh	UHRF1 MBD2 ctr
C[C@H](NC(=O)[C@@H]1CSC2c3ccccc3C(=O)N21)C(=O)NCCc1ccc(F)cc1 (stereo not given in full)	25*	6	-4	1
Cn1cc(C2(c3c[nH]c4ccccc34)CCN(C(=O)OC(C)(C)C)CC2)c2ccccc21	-2	-2	6	-6
Oc1cc2c(cc1O)[C@@H](c1ccccc1)CNCC2	23*	1	-5	3
CCc1ccc2[nH]c(=O)c(CN(Cc3ccccc3OC)Cc3nnnn3Cc3ccco3)cc2c1	23*	-3	1	-3
O=C(C[C@H]1C[C@H](C(=O)N2CCOCC2)[C@@]2(CCC3CCCC3)c3[nH]c4cc(-c5ccco5)ccc4c3CCN2C1=O)NCc1ccco1	22*	1	-5	0
C=CCOc1ccccc1C(=O)/C=C1/C(=O)Nc2ccccc21	23*	5	2	-2
CCOc1cccc(/C=N/NC(=S)Nc2ccccc2[N+](=O)[O-])c1O	0	1	-2	-9
CCCn1c(-c2ccc[nH]c2=O)nc2cc(C)c(C)cc21	-3	-1	0	4
Cn1c(CN2CCCC2)c(C#N)c2ccccc21	-4	-4	-3	65*
O=C(Nc1ccc(NC(=O)c2ccco2)c(Cl)c1)c1ccccc1	4	3	-3	42*
Cc1nnc(SCC(=O)Nc2nccs2)n(N)c1=O	-1	4	-4	2
COC(=O)c1ccccc1NC(=O)Nc1c(C)n(C)n(-c2ccccc2)c1=O	-4	0	1	0
O=c1c2ccccc2c(-c2cccc(C(F)(F)F)c2)nn1-c1ccccc1	-1	-1	-2	-2
N#CCCC1(CCC#N)c2ccccc2C(=O)c2ccccc21	-1	0	1	-1
CCc1ccc(S(=O)(=O)/N=C2\C=C(Nc3ccc(C(=O)O)cc3)C(=O)c3ccccc32)cc1	3	-6	29*	8
COC(=O)C1(C)NCCc2c1[nH]c1ccccc21 (stereo not given)	-1	-4	0	0
C=C(CN(C)C)C(=O)c1ccc(C)cc1C	23*	2	-1	-2
CCOC(=O)NC(=O)/C(C#N)=C\Nc1sccc1C(=O)OC	56*	0	-8	1
O=C(CSC1=NCCS1)Nc1ccnc2ccccc12	23*	-1	-2	0
O=[N+]([O-])c1cc([N+](=O)[O-])c(Oc2cc(F)cc(F)c2)cc1NN1CCCCC1	2	-5	0	-1
O=C(Nc1ccccc1)c1ccc[n+](Cc2ccc([N+](=O)[O-])cc2)c1	-2	-1	4	69*
C/C=C/C=C/C(=O)N1CC2(CC(c3cccc(NC(=O)CCCCC)c3)=NO2)C[C@H]1C(N)=O (stereo not given in full)	21*	-8	2	1
CC(C)N1CCC(C)(C(=O)Nc2cccc(Oc3ccccc3)c2)C1 (stereo not given)	-1	-1	-3	31*
Brc1ccc2nc(-c3ccco3)c(CC3CCCCC3)n2c1	12	0	16*	12
Cc1cc(S(=O)(=O)N2CCCC(N(C)CCc3ccccn3)C2)c(C)cc1Cl (stereo not given)	-4	9	3	23*
SMILES	PRMT1 inh	MBD2 inh	LEDGF integ inh	UHRF1 MBD2 ctr
OC(c1ccc(F)c(F)c1)c1nc(-c2ccc3c(c2)OCO3)cs1 (stereo not given)	0	1	4	-1
CCCn1c(N)c(N(CCOC)C(=O)c2ccccc2)c(=O)[nH]c1=O	6	1	-3	7
Cc1ccc2c(CN3CCCCC3CCO)cc(=O)oc2c1 (stereo not given)	5	2	-6	14
O=C1CC(N2CCN(c3ccccc3Cl)CC2)C(=O)N1c1ccccc1 (stereo not given)	24*	7	1	3
CC1CCN(S(=O)(=O)c2cccc(C(=O)NCc3ccco3)c2)CC1	-2	3	-2	-2
N#C/C(=C\c1ccncc1)c1nc2ccccc2c(=O)[nH]1	1	-1	1	44*
COc1ccc(-c2ocnc2C(=O)Nc2ccc(N3CCOCC3)cc2N2CCOCC2)cc1OC	3	2	-4	1
Cc1ccccc1-n1sc2cc(F)ccc2c1=O	88*	8	-4	-2
Cc1ccc(-c2c(NC(=O)c3ccc(F)cc3)nc3ncccn23)cc1	4	3	-2	0
O=C(C(=O)N1CCN(C(=O)Cc2ccccc2)CC1)c1cccc(C(F)(F)F)c1	3	-6	2	58*
COC(=O)C1=C(C)N(C)C(=O)NC1c1cc2c(cc1[N+](=O)[O-])OCO2 (stereo not given)	10	-4	5	4
CCc1cccc(OCC(=O)Nc2ccc(S(=O)(=O)Nc3ccccn3)cc2)c1	1	-2	3	79*
CCCc1cc2c(OC(=O)CC)c(-c3ccc(C(=O)OCC)o3)c(=O)oc2cc1OC	5	10	3	24*
COC(=O)CCCCC1SCC2NC(=O)NC21O (stereo not given)	11	0	41*	-1
C=CCn1c(SCC#N)nc2sc(CC)cc2c1=O	-3	-2	3	28*
CC(C)(C)NC(=O)C[C@H]1C[C@H](C(=O)N2CCCCC2)[C@@]2(CCc3ccccc3)c3[nH]c4cc(-c5ccco5)ccc4c3CCN2C1=O	24*	3	2	-2
Cn1cnnc1SCC(=O)Nc1sc2c(c1C(N)=O)CCC2	20	10	6	25*
Cc1ccccc1C(=O)N1CCN(C(=O)C(=O)c2cccc(C(F)(F)F)c2)CC1	1	2	-2	0
CCc1ccc(OCC(=O)NC(=S)Nc2ccc(C(C)=O)cc2)c(Br)c1	0	7	5	24*
Cc1nc2ccccc2n1CCC(=O)O	0	4	0	0
COC(=O)CN1C(=O)[C@H]2[C@@H](/C=C/c3ccccc3)N3C(=O)CN(CCO)C(=O)[C@@]3(Cc3ccccc3)[C@H]2C1=O	0	0	-3	-1
O=C(O)Cc1sc(N/N=C\c2ccccc2)nc1-c1ccccc1	19	2	25*	-5
COc1ccc(CNC(=O)c2nc(S(=O)(=O)Cc3ccccc3)ncc2Cl)cc1	19	3	-3	0
C=CCn1cccc(C(=O)Nc2cc(OC)ccc2OC)c1=O	1	-3	1	29*
O=C(C[N+]12CC[N+](CC(=O)c3ccc(F)cc3)(CC1)CC2)c1ccc(F)cc1	11	8	3	7
SMILES	PRMT1 inh	MBD2 inh	LEDGF integ inh	UHRF1 MBD2 ctr
O=c1c(-c2cc3ccccc3[nH]2)nc2ccccc2n1C(CCc1ccccc1)c1nc2ccccc2[nH]1 (stereo not given)	-3	-3	-2	1
N#C/C(=C/c1ccncc1)c1nc2ccccc2c(=O)[nH]1	6	-1	-3	-1
CC(CN1c2ccccc2Sc2ccccc21)N(C)C (stereo not given)	0	-2	0	4
Cc1ccc(-c2noc(Cn3nc(C(=O)O)c4ccccc4c3=O)n2)cc1	7	3	-3	2
Cc1ccc2nc(-c3ccc(Cl)cc3)c(CC3CCCCC3)n2c1	5	9	-6	21*
Cc1ccc(/C=C/C(=O)N2CCc3ccccc32)o1	21	13	9	31*

Screening results deposited in PubChem by The Scripps Research Institute Molecular Screening Center.
